Structures can show the parent of a compound that is named as a salt.

The assay deals with Staphylococcus aureus Sa2 (MRSA, cystic fibrosis isolate). The assay can be described thus: growth reduction vs untreated control (viable cell count); higher = stronger antibacterial activity; extreme values may be limits of the assay. The conditions noted are these: 0.1 mM; 24 h. As for the experimental part: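 Single-dose screen of the MedChem Express Drug Repurposing Library (0.1 mM, 1% DMSO) against planktonic MRSA S. aureus Sa2 (CF isolate) in TSB in 96-well plates, 37 °C aerobic, 24 h. Assays were run in triplicate and repeated twice.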
Turning to `O=c1[nH]c2ccccc2n1C1CCN(CCCC(c2ccc(F)cc2)c2ccc(F)cc2)CC1` [Pimozide], the growth reduction is 98%.
In turn, `Cc1cc2c(C(C)C)c(O)c(O)c(C=O)c2c(O)c1-c1c(C)cc2c(C(C)C)c(O)c(O)c(C=O)c2c1O` [(R)-(-)-Gossypol acetic acid] yielded a growth reduction of 100%.
Turning to `Cc1cc2c(C(C)C)c(O)c(O)c(C=O)c2c(O)c1-c1c(C)cc2c(C(C)C)c(O)c(O)c(C=O)c2c1O` [Gossypol (acetic acid)], the growth reduction was determined as 100%.
Turning to `CC[C@H](C)C1O[C@]2(C=C[C@@H]1C)C[C@@H]1C[C@@H](C/C=C(\C)[C@@H](O[C@H]3C[C@H](OC)[C@@H](O[C@H]4C[C@H](OC)[C@H](NC)[C@H](C)O4)[C@H](C)O3)[C@@H](C)/C=C/C=C3\CO[C@@H]4[C@H](O)C(C)=C[C@@H](C(=O)O1)[C@]34O)O2` (stereo partly drawn) [Emamectin (Benzoate)], the growth reduction came out at 100%.
Take `O=C(CNC(=O)c1ccc(C2=NOC(c3cc(Cl)cc(C(F)(F)F)c3)(C(F)(F)F)C2)c2ccccc12)NCC(F)(F)F` (stereo not drawn) [Afoxolaner]: the growth reduction worked out at 98%.
The figure for `c1ccc2c(c1)Sc1ccccc1N2CC1CN2CCC1CC2` (stereo not drawn) [Mequitazine] is 96%; for `Fc1ccc(C(OCCN2CCN(CCCc3ccccc3)CC2)c2ccc(F)cc2)cc1` [Vanoxerine (dihydrochloride)] it is 99%; for `COc1cccc2c1cc([N+](=O)[O-])c1c(C(=O)O)cc3c(c12)OCO3` [Aristolochic acid A] it is 100%.
Consider `O=c1c2ccccc2[se]n1-c1ccccc1` [Ebselen], for which the growth reduction is 100%.
As to `C[S+]([O-])CCCCN=C=S` (stereo not drawn) [Sulforaphane], the growth reduction came out at 100%.
`Cc1cc2c(C(C)C)c(O)c(O)c(C=O)c2c(O)c1-c1c(C)cc2c(C(C)C)c(O)c(O)c(C=O)c2c1O` [Gossypol]: the growth reduction is 100%.
Consider `O=C(O)c1nn(Cc2ccc(Cl)cc2Cl)c2ccccc12` [Lonidamine], for which the growth reduction is 90%.
Molecule `CCNC1=Nc2ccc(Cl)cc2C(C)(c2ccccc2)O1` (stereo not drawn) [Etifoxine] displayed a growth reduction of 100%.

The values above are taken from the supplement of paper PMC12024424.
